Consider 40 compounds from PubChem BioAssay (NCATS).

A number with no mark means an inactive call. Inconclusive results are not listed. A call without a number means that no potency is given here. The source made the active and inactive calls. Calls follow the shape of the dose curve; as a rule, active = well fitted curve in the direction sought with a large enough effect; inconclusive = small, poorly fitted or top-dose-only effect, or another doubt; inactive = no such curve, though single readings can be large; an effect the other way counts as inactive or inconclusive.

The nature of test [1]: qHTS to identify inhibitors of the type 1 interferon - major histocompatibility complex class I in skeletal muscle: primary screen against the NCATS LOPAC collection (AID 1347405).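 Also: lytic HiBiT luminescence reporting HLA-B protein level.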 In a few lines:
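First, engineered myoblasts carrying HLA-B-HiBiT were seeded in medium lacking dexamethasone with 4 ng/ml IFN-beta. After 1 hr, compounds were pinned in (top 46 uM final, 7 points). After 24 hrs at 37 C, luminescence was measured following 10 min lysis.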
On the technique in general: In qHTS, concentration-response curves come from the screen itself.

Test [2] is described as follows: qHTS for inhibitors of adenylyl cyclases using a fission yeast platform: a pilot screen against the NCATS LOPAC library (AID 1347410). The essentials: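 S. pombe CHP2027 (AC9-GNAS-PDE4D2) carrying PKA-repressed fbp1-GFP, incubated 18 h at 30C in EMM with LOPAC compounds at up to 57 uM. GFP gain-of-signal read by laser scanning cytometry; DMSO negative control.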

A short description of test [3]: Validation qHTS assay for inhibitors of Activation Induced Cytidine Deaminase (AID): UDG Counterscreen signal (AID 1347427). The essentials:
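Fluorescence at 560 nm excitation, 665 nm emission reports UDG signal after 250 mM NaOH (2x) addition and 30 min. Enzymes (AID 1 uM, UDG 2 U/mL, at 4/3x) preincubated 10 min with compound, then 4 h with 4x 250 nM DJC20/DJC23 substrate at room temperature.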

Test [4] addresses Single-stranded DNA cytosine deaminase (Homo sapiens) (UniProt Q9GZX7). Description: Validation qHTS assay for inhibitors of Activation Induced Cytidine Deaminase (AID): AID signal (AID 1347429). In a few lines:
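Steps: dispense AID with UDG; pin-transfer compound up to 114 uM final; add DJC20/DJC23 substrate and hold 4 hr at room temperature; add NaOH, hold 30 min; read FRET signal (540/590 nm).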

Test [5] is described as follows: qHTS to identify inhibitors of the type 1 interferon - major histocompatibility complex class I in skeletal muscle: primary screen against the NCATS Pharmaceutical Collection (AID 1347407).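 Also: luminescence of HiBiT knocked into endogenous HLA-B as interferon-induced MHC class I level.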 Also: potency is read from the fitted curve at half-maximal effect. In a few lines:
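Immortalized human myoblasts (C25cl48) with HiBiT knocked into endogenous HLA-B*08:01 were stimulated with 4.0 ng/ml IFN-beta and treated with compounds ([…] top 46 uM) for 24 hrs at 37 C. HiBiT lytic luminescence read.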

For test [6], the target named is Protein phosphatase 1D (Homo sapiens) (UniProt O15297). Description: RapidFire Mass Spectrometry qHTS Assay for Modulators of WT P53-Induced Phosphatase 1 (WIP1) (AID 1347424). Also: series mostly up to about 63 µM. In a few lines:
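RapidFire MS readout of dephosphorylated VEPPL-S-QETFS product, with 1 uM isotope-labelled peptide standard. Reaction: 10 nM WIP1, 2 uM phosphopeptide substrate, 5 min, room temperature, after 1 h compound preincubation; stopped with 0.5% formic acid.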

The target is the same in test [7]. Description: Rhodamine-PBP qHTS Assay for Modulators of WT P53-Induced Phosphatase 1 (WIP1) (AID 1347425). In a few lines:
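Read-out: Rhodamine-PBP fluorescence (ex 525/em 598 nm) for released Pi, read each minute for 11 min after adding 10 uM VEPPL-pS-QETFS; signal taken as f1 minus pre-substrate f0. Enzyme 5 nM WIP1 with 1 hr room-temperature compound preincubation.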

Chain of Single-stranded DNA cytosine deaminase (Homo sapiens) (Q9GZX7 whole entry, looked up): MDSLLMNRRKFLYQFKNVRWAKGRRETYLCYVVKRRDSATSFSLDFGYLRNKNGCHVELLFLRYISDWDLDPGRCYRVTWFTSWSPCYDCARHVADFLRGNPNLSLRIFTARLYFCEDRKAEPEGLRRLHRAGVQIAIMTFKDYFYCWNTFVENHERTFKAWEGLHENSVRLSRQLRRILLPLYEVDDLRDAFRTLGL
Chain of Protein phosphatase 1D (Homo sapiens) (O15297 whole entry, looked up): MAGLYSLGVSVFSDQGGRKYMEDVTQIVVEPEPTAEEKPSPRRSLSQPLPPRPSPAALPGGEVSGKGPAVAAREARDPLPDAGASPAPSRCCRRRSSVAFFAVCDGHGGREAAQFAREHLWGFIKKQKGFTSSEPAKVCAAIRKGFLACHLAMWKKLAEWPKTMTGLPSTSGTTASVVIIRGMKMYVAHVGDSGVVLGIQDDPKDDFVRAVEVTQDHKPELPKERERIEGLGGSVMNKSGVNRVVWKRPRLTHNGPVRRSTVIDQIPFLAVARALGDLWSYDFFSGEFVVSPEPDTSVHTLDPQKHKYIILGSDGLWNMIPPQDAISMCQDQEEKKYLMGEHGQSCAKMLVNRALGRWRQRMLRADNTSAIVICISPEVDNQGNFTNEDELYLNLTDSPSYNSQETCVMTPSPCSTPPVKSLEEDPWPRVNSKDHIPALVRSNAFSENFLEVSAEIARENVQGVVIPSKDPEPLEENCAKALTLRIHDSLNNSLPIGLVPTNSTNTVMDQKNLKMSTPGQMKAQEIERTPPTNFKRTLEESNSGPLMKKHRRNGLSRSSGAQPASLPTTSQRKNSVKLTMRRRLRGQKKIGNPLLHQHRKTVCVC

With `CC1(C)CCC(NC(=O)[C@@H](N)CCC(=O)O)CC1`, the call in test [1], in test [2] and in test [3] was inactive. In test [4], the Potency entry is “inactive”.

For the compound `Nc1cc(Cl)c(NC2=NCCN2)c(Cl)c1`, the compound was called inactive in test [1], in test [2] and in test [3]. In test [4], the Potency entry was “inactive”.

Take `O=C1c2ccccc2C(=O)C1c1ccccc1`: the Potency result in test [5] and in test [6] was “inactive” each time. Besides, the compound was classed as inactive in test [7].

Regarding `CC(CCc1ccccc1)NCC(O)c1ccc(O)c(C(N)=O)c1` (stereo not drawn), the compound was classed as inactive in test [1], in test [2] and in test [3]. Moreover, the Potency entry in test [4] is “inactive”.

In the case of `O=c1[nH]c(=O)n([C@H]2CCCO2)cc1F`, the Potency result in test [5] and in test [6] was “inactive” each time. Besides, the compound was classed as inactive in test [7].

Regarding `CC(Cc1cccc(C(F)(F)F)c1)NCCOC(=O)c1ccccc1` (stereo not drawn), the Potency result in test [5] and in test [6] was “inactive” in each case. Also, the result in test [7] was inactive.

For `C=CCc1ccc(O)c(OC)c1`, the Potency entry in test [5] and in test [6] was “inactive” in each case. In addition, the compound was classed as inactive in test [7].

Take `CO/N=C1\CN(c2nc3c(cc2F)c(=O)c(C(=O)O)cn3C2CC2)CC1CN` (stereo not drawn): the Potency entry in test [5] and in test [6] was “inactive” in each case. Further, the call in test [7] was inactive.

With `O=C(O)CNC(=O)c1ccccc1`, the Potency entry in test [5] and in test [6] was “inactive” each time. Moreover, in test [7], the compound was classed as inactive.

Take `CCN(CC)C(=O)/C(C#N)=C/c1cc(O)c(O)c([N+](=O)[O-])c1`: the Potency result in test [5] and in test [6] was “inactive” each time. Moreover, the call in test [7] was inactive.

For `CCCCCCC[N+](CC)(CC)CCCCc1ccc(Cl)cc1`, the Potency result in test [5] and in test [6] was “inactive” in each case. Besides, the compound was called inactive in test [7].

Consider `CC(C)n1nc(-c2cc3cc(O)ccc3[nH]2)c2c(N)ncnc21`, for which the Potency in test [5] was 4.7 µM (active). The Potency result in test [6] was “inactive”. In addition, the compound was classed as inactive in test [7].

Turning to `Cc1ccccc1C(=O)Nc1ccc(C(=O)N2CCCC(N(C)C)c3ccccc32)cc1` (stereo not drawn), the Potency entry in test [5] and in test [6] was “inactive” each time. The compound was called inactive in test [7].

As to `CC(C)(C(=O)c1cccnc1)c1cccnc1`, the Potency entry in test [5] and in test [6] was “inactive” throughout. Besides, in test [7], the call was inactive.

As to `CCCCN1CCCC1C(=O)Nc1c(C)cc(C)cc1C` (stereo not drawn), the Potency result in test [5] and in test [6] was “inactive” throughout. Besides, in test [7], the call was inactive.

For `CC[C@@H](CO)NCCN[C@@H](CC)CO`, the Potency result in test [5] and in test [6] was “inactive” in each case. In addition, the result in test [7] was inactive.

Consider `Cc1cc(N)c2cc(NC(=O)Nc3ccc4nc(C)cc(N)c4c3)ccc2n1`, for which the Potency entry in test [5] and in test [6] was “inactive” each time. In addition, the compound was classed as inactive in test [7].

With `CCCCc1nc(Cl)c(CO)n1Cc1ccc(-c2ccccc2-c2nn[nH]n2)cc1`, the Potency result in test [5] and in test [6] was “inactive” in each case. Moreover, in test [7], the compound was called inactive.

For the compound `COc1cc(N)c(Cl)cc1C(=O)NC1CCN(CCCOc2ccc(F)cc2)CC1OC` (stereo not drawn), the Potency entry in test [5] and in test [6] was “inactive” throughout. Besides, the result in test [7] was inactive.

With `c1ccc(-c2ccc(C(c3ccccc3)n3ccnc3)cc2)cc1` (stereo not drawn), the Potency result in test [5] and in test [6] was “inactive” in each case. Besides, the compound was classed as inactive in test [7].

Consider `COc1ccc(OC)c(C(O)CNC(=O)CN)c1` (stereo not drawn), for which the Potency entry in test [5] and in test [6] was “inactive” each time. In addition, in test [7], the call was inactive.

Turning to `Oc1c(I)cc(Cl)c2cccnc12`, the Potency result in test [5] and in test [6] was “inactive” each time. Further, the call in test [7] was inactive.

For the compound `CCOC(=O)c1cccc(N)c1`, the Potency entry in test [5] and in test [6] was “inactive” throughout. The result in test [7] was inactive.

`Cc1ccc(C(=O)C(C)CN2CCCCC2)cc1` (stereo not drawn): the Potency result in test [5] and in test [6] was “inactive” throughout. Further, the compound was called inactive in test [7].

Take `C=C1C[C@H]2[C@@H]3C=C(C)C4=CC(=O)CC[C@]4(C)[C@H]3CC[C@]2(C)[C@@]1(OC(C)=O)C(C)=O`: the Potency entry in test [5] and in test [6] was “inactive” throughout. In addition, in test [7], the compound was classed as inactive.

With `CCN(CC)CCNC(=O)COc1ccc(Cl)cc1`, the Potency entry in test [5] and in test [6] was “inactive” in each case. The compound was classed as inactive in test [7].

For the compound `O=C(CCN1CCC(c2ccccc2)C1)c1ccc2c(c1)OCCO2` (stereo not drawn), the Potency result in test [5] and in test [6] was “inactive” each time. Moreover, the call in test [7] was inactive.

For the compound `CCOc1ccc(NC(=O)CC(C)O)cc1` (stereo not drawn), the Potency result in test [5] and in test [6] was “inactive” each time. In test [7], the result was inactive.

Consider `CCN(CC)CCOC(=O)C(c1ccccc1)C1CCCCC1` (stereo not drawn), for which the Potency entry in test [5] and in test [6] was “inactive” throughout. Further, in test [7], the call was inactive.

As to `COc1cc2c(cc1OC)C(C(C(=O)N(CCc1ccc(OC)c(OC)c1OC)CCc1ccc(OC)c(OC)c1OC)c1ccccc1)=NCC2` (stereo not drawn), the Potency result in test [5] and in test [6] was “inactive” each time. Besides, in test [7], the compound was called inactive.

For `CC(Cc1ccccc1)(NC(=O)CN)c1ccccc1` (stereo not drawn), the Potency entry in test [5] and in test [6] was “inactive” throughout. Moreover, the compound was classed as inactive in test [7].

For `O=C1OC(c2ccc(O)cc2)(c2ccc(O)cc2)c2ccccc21`, the Potency result in test [5] and in test [6] was “inactive” throughout. Further, the call in test [7] was inactive.

Take `c1ccc(CNCCNCc2ccccc2)cc1`: the Potency entry in test [5] and in test [6] was “inactive” throughout. The compound was called inactive in test [7].

On to `COCc1c(C(C)C)nc(C(C)C)c(/C=C/[C@@H](O)C[C@@H](O)CC(=O)O)c1-c1ccc(F)cc1`, for which the Potency result in test [5] and in test [6] was “inactive” in each case. Also, the outcome in test [7] was inactive.

On to `Cc1ccc(Nc2c(F)cccc2Cl)c(CC(=O)O)c1`, for which the Potency entry in test [5] and in test [6] was “inactive” throughout. Also, in test [7], the call was inactive.

With `Nc1ccc(C(=O)O)cc1`, the Potency entry in test [5] and in test [6] was “inactive” in each case. The outcome in test [7] was inactive.

For `NC(=O)c1cc[n+](CC2=C(C(=O)[O-])N3C(=O)[C@@H](NC(=O)Cc4cccs4)[C@H]3SC2)cc1`, the Potency entry in test [5] and in test [6] was “inactive” each time. The outcome in test [7] was inactive.

For `O=S1(=O)c2cccc3cccc(c23)N1CCCN1CCN(c2ccc(F)cc2)CC1`, the Potency entry in test [5] and in test [6] was “inactive” in each case. Besides, the result in test [7] was inactive.

For `C#C[C@]1(O)CC[C@H]2[C@@H]3CCc4cc(OC5CCCC5)ccc4[C@H]3CC[C@@]21C`, the Potency entry in test [5] and in test [6] was “inactive” throughout. In test [7], the compound was called inactive.

Consider `CNC(=O)CN(CCN(CCN(CC(=O)[O-])CC(=O)NC)CC(=O)[O-])CC(=O)[O-].O.[Gd+3]`, for which the Potency entry in test [5] and in test [6] was “inactive” throughout. For the same compound, the call in test [7] was inactive.
